The panel holds about 83,000 compounds, 20% with a hit somewhere; the sample as a whole holds those more often.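 Negative percent growth values reflect cell death: -40 means 40% of the cells present at the start died, and -100 means all died.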 Unmarked numbers belong to inactive results. Active and inactive are the calls of the source. How the source made its calls: active means growth percent below 10; inactive means the rest.
What was measured:
Assay in all cases: NCI-60 one-dose screen, 48 h (100 = growth as untreated, 0 = no growth, -100 = all killed)
Conditions in all cases: 10 µM
DU-145 prostate = system: DU-145 prostate
K-562 leukemia = system: K-562 leukemia
MALME-3M melanoma = system: MALME-3M melanoma
MDA-MB-231 breast = system: MDA-MB-231 breast
SF-268 CNS = system: SF-268 CNS
SF-295 CNS = system: SF-295 CNS
SF-539 CNS = system: SF-539 CNS
UACC-257 melanoma = system: UACC-257 melanoma
M14 melanoma = system: M14 melanoma
HCT-15 colon = system: HCT-15 colon
HT29 colon = system: HT29 colon
SNB-75 CNS = system: SNB-75 CNS
SNB-19 CNS = system: SNB-19 CNS
U251 CNS = system: U251 CNS
PC-3 prostate = system: PC-3 prostate
SK-MEL-5 melanoma = system: SK-MEL-5 melanoma
UACC-62 melanoma = system: UACC-62 melanoma
LOX IMVI melanoma = system: LOX IMVI melanoma
SK-MEL-28 melanoma = system: SK-MEL-28 melanoma

SMILES | growth (DU-145 prostate) | growth (K-562 leukemia) | growth (MALME-3M melanoma) | growth (MDA-MB-231 breast) | growth (SF-268 CNS) [%] | growth (SF-295 CNS) [%] | growth (SF-539 CNS) [%] | growth (UACC-257 melanoma) | growth (M14 melanoma) [%] | growth (HCT-15 colon) | growth (HT29 colon) [%] | growth (SNB-75 CNS) [%] | growth (SNB-19 CNS) [%] | growth (U251 CNS) | growth (PC-3 prostate) [%] | growth (SK-MEL-5 melanoma) | growth (UACC-62 melanoma) | growth (LOX IMVI melanoma) | growth (SK-MEL-28 melanoma)
Nc1cc(-c2cccc(C(=O)NCc3ccc4c(c3)OCO4)c2)ccn1 | 101% | 74.4% | 99.3% | 102% | 91.5 | 90.7 | 93 | 106% | 108 | 95.8% | 111 | 86 | 95.2 | 92.2% | 103 | 91.7% | 93.4% | 89.5% | 103%
Cc1ccc2nc(-c3ccc(-c4nnc(SCC(=O)Nc5ccc(Cl)cc5)o4)cc3)[nH]c2c1 | 45% | 18% | 26.2% | 10.6% | 68.6 | 21.4 | 57 | 102% | 53.6 | 21.9% | 31.2 | 101 | 26.7 | -21% (active) | 14 | 83.9% | 56.3% | -45.6% (active) | 39.7%
O=C(NO)c1ccc(CNC(=O)[C@H]2Cc3c([nH]c4ccccc34)[C@H](c3ccccc3)N2)cc1 | 29.5% | 11.6% | 15.2% | 7.55% (active) | 40.3 | 17.7 | 34 | 21.4% | 27.5 | 72.4% | 20.2 | 52.3 | 39.4 | 13.4% | 33.3 | 8.18% (active) | -24.5% (active) | – | 6.06% (active)
O=C(N/C(=C1/OCCN1Cc1ccccc1)[P+](c1ccccc1)(c1ccccc1)c1ccccc1)c1ccccc1 | -15.1% (active) | 8.08% (active) | -60.6% (active) | 0.242% (active) | 21.1 | 31.4 | 25.3 | -4.84% (active) | 19.4 | 77.8% | 14.6 | 26.9 | 10.4 | 14.3% | 22.5 | -100% (active) | -36.4% (active) | 6.07% (active) | 22.8%
COc1ccc(-c2nc(-c3ccccc3)c(-c3ccccc3)n2-c2ccc(S(=O)(=O)Nc3ncccn3)cc2)cc1OC | 89% | 76.8% | 106% | 62.2% | 82.9 | 46.5 | 67.2 | 113% | 93.9 | 53.6% | 96.2 | 88.5 | 74.9 | 71.8% | 63.7 | 65.7% | 83.6% | 65.2% | 92.3%
CN1CCc2c(sc3ncnc(N/N=C/c4ccc5ccccc5c4)c23)C1 | 68.8% | 13.9% | 91.2% | 48% | 68.9 | 53.9 | 29.1 | 107% | 82 | 2.05% (active) | 20.4 | 76.4 | 74.2 | -4.86% (active) | 102 | 97.9% | 79.1% | 9.53% (active) | 100%
COc1cc(NC(=O)CSc2nnc(-c3ccc4nc(-c5ccc(Cl)cc5)[nH]c4c3)o2)cc(OC)c1OC | 73.8% | 31.3% | 66.5% | 75.2% | 76.1 | 48 | 43.7 | 94.4% | 69.5 | 43.3% | 61.7 | 93.7 | 86 | 77% | 46.9 | 50.5% | 37.8% | 51.9% | 70.5%
Cc1ccc(-c2cc(C(=O)N=Nc3c(O)[nH]c4ccc(Br)cc34)c3ccccc3n2)cc1 | 85.8% | 17.8% | 80.2% | 41.7% | 80.9 | 76.5 | 76 | 103% | 75.6 | 8.77% (active) | 42.1 | 102 | 61.1 | 21.7% | – | 96.7% | 60.6% | 25.3% | 84.4%
